The campaign covered roughly 21,000 compounds. Fewer than 10 were called active.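 The calls were made as follows: active = inhibition above 50% at the 20 µM single-dose screen; inactive = the rest.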 A selection follows.
The molecules below were run against Alkaline phosphatase, tissue-nonspecific isozyme (Homo sapiens) (UniProt P05186) (assay: human TNAP enzyme inhibitors, primary screen, biochemical, colorimetric, phosphate release readout (AID 614)). Conditions: purified TNAP, pNPP, malachite green phosphate absorbance; at 20 µM; stronger effect = higher value.
Alkaline phosphatase, tissue-nonspecific isozyme (Homo sapiens), sequence (P05186 whole entry, looked up): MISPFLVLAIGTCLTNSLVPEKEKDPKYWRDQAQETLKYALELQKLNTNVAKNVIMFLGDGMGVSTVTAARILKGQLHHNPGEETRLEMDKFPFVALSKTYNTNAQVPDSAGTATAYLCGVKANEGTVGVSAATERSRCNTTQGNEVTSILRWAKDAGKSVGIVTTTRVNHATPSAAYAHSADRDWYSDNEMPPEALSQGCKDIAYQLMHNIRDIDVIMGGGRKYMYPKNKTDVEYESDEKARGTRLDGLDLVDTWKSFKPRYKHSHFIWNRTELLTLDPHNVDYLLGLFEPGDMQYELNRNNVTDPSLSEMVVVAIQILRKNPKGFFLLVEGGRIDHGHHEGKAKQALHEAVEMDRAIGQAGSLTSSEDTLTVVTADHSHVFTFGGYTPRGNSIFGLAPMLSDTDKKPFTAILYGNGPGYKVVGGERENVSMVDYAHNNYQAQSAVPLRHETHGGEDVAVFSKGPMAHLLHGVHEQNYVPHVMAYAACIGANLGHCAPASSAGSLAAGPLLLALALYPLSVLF

inhibition, inactive:
CC1CCN(C(=O)Cn2cc(C(=O)c3ccco3)c3ccccc32)CC1 14.2%
O=C(c1ccccc1)N1CCN(C(=O)N2CCCCC2)CC1 -5.7%
CC1C(c2ccccc2)=[N+]([O-])C2(CCCC2)N1O (centres undefined) 12.6%
Cc1nonc1OCCn1nnnc1N 8.7%
O=C(OC(C(=O)NC1CCCC1)c1ccc(F)cc1)c1ccno1 (centres undefined) 0%
CCc1ccccc1NC(=O)CSc1nnc([C@@H](NC(=O)OC(C)(C)C)C(C)C)o1 4.3%
CC1OC2C(OC1C)N(S(C)(=O)=O)CCN2S(C)(=O)=O (centres undefined) 10%
O=C(CCN1C(=O)c2ccccc2C1=O)Nc1ccncc1 7.9%
CCOC(=O)CSc1nc2sc3c(c2c(=O)[nH]1)CC(C)(C)OC3 -12.8%
COc1ccc(-c2cc(C(F)(F)F)n3nc(C(=O)N4CCOCC4)c(Cl)c3n2)cc1 6%
C=C(Br)Cn1c(CCCC)nc2ccccc21 0%
COc1ccc(Br)cc1/C=N/n1c(C)nnc1C 8.2%
CCC(=O)Nc1sc(C(=O)N2CCCCC2)c(C)c1C#N -23.7%
CCCCNc1nc2ccccc2nc1NS(=O)(=O)c1cccs1 1.2%
COc1cc(C2C(C(=O)c3sc(C)nc3C)=C(O)C(=O)N2CCN(C)C)cc(OC)c1OC (centres undefined) 13%
Cc1cc(C)c(C#N)c(SCc2ccccc2C(=O)O)n1 -0.3%
CCCCc1nc2ccccc2c(=O)n1NC(=O)c1c(O)c2cccc3c2n(c1=O)CC3 4.4%
Cc1ccc2cc(C#N)c(SCC(=O)NCC3CCCO3)nc2c1C (centres undefined) 8.6%
COc1ccc2c(c1OC)C(=O)OC2c1c(O)nc(SC)n(-c2ccccc2)c1=O (centres undefined) -0.7%
Cc1ccc2c(NC(=O)C3CC3)cccc2n1 9.9%
O=c1c(F)cn(C2CCCO2)c(=O)n1Cc1ccccc1Cl (centres undefined) 7.7%
COCCNC(=O)c1ccccc1-c1nc(-c2ccccc2Cl)no1 1.6%
Cc1cc(C)nc(N(C#N)CC(=O)Nc2ccccc2)n1 -15.3%
CCCCNC(=O)CSc1nccn1Cc1ccccc1 10.7%
CCC(C)NC(=O)N[C@@H](CCSC)C(=O)O (some centres undefined) 8.1%
O=C(Nc1cnccn1)c1cccnc1 6.7%
COc1ccc(-c2n[nH]c(C)c2-c2ccc(OC)c(OC)c2)c(O)c1 7.2%
c1nc(COc2nsnc2N2CCOCC2)cs1 5.5%
Cc1cc2ccccc2n2c(SCC(=O)N3CCN(C(=O)c4ccco4)CC3)nnc12 12.5%

Reference: PubChem BioAssay AID614 (Sanford-Burnham Center for Chemical Genomics, 2007)
